From the supplement of paper PMC11417369
In all, about 25,000 sequences were measured (“ln(normalized median fluorescence intensity)”: median about 9.3, highest 2% from about 10 on). The sample holds the highest values, similar sequences and a random draw of the others, so the mix is not that of the screen.

The sequences below were run on PF3D7_0420300 AP2 domain 1 (GST-tagged) (assay: gcPBM binding intensity (ln(normalized median fluorescence intensity)); higher = stronger DNA binding).
Procedure, shortened: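 Binding intensity is defined as the maximum Masliner-normalised natural-log median intensity across replicate spots for either probe orientation. It was measured on an Agilent 4 × 180k array of primer-extended double-stranded 36-bp intergenic genomic probes and negative controls, to which GST-tagged P. falciparum DNA-binding domains made in E. coli were applied for 1 h in 1× PBS with 1% milk, 0.2 mg/ml BSA, 0.5% salmon testes DNA and 0.03% Triton X-100. Detection was by Alexa488 anti-GST antibody and scanning at 488 nm.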

Row | Sequence | gcPBM binding intensity (ln)
1 | TTCAAAATAAAAAATTCACACACATATATATATATA [CACACA_site8653] | 9.33
2 | ATAAATATTAAAAGTACACACAGATACACTAATTAT [CACACA_site1808] | 9.75
3 | AGTATACATATATATACACACATATATATATATATA [CACACA_site300] | 9.42
4 | AAAAAAAAAAGAATAGCACACACACCGATATAAATA [CACACA_site8111] | 10.1
5 | ATTTATGTTATATATACACACACAAAAGAAAAAAAA [CACACA_site8977] | 9.82
6 | AAGGCAAACAAACACACACACATATATACATATATA [CACACA_site2122] | 9.98
7 | AAAGTTTTAAGAAAATGTACATAAGTATACATATAT [XGTACX_site1293] | 9.18
8 | AAAAGAGAAATGGGCACACACACACCGATTATATAT [CACACA_site4942] | 10.2
9 | ATATAATGATGGAAAAGAAAAGAAATAAAAAAAAAA [CACACA_negctrl_site1170] | 9.21
10 | TACAATTTATGACACACACACAATAATACCTATATA [CACACA_site6704] | 9.95
11 | GTTTGGTGGTGTTTTGGTACGTACGGGGGGGTATGT [XGTACX_site1983] | 10.9
12 | TTTTAAATAAAAAAATTAAATTAAAATATATAAAAA [XGTACX_negctrl_site490] | 8.82
13 | TACCTTTATTAATAAAGTACATTAATCTGTGTATAC [XGTACX_site8720] | 9.09
14 | TTACACATATATATAAATATATATAAATATATATAT [CACACA_negctrl_site150] | 9.08
15 | TTTTTAAAAAAAAATAGAGAGTCAAAGTATGTGGCG [CACACA_negctrl_site194] | 9.32
16 | CATATTTTTTCTTAAACACACACATATATATATATA [CACACA_site8920] | 9.61
17 | GTACATATAAATATTACACACATTTTCATTTTTAAC [CACACA_site1986] | 9.56
18 | AAACCGTGGGAGCACACACACACACCGACACATATA [CACACA_site4338] | 10.1
19 | ATACATATATACATATGTACATATATATATATATAT [XGTACX_site8206] | 9.3
20 | CTAAAATACAGACACACACACACATATATATATATA [CACACA_site4150] | 9.93
21 | TAATTTTTGAAACACACACACATATATATATATATA [CACACA_site94] | 9.71
22 | TATATATTTCATAATACACACGAAAAAAAAAAAAAA [CACACA_site8972] | 9.31
23 | AAATATAAAAAATATACACACATATATAATATATAT [CACACA_site2963] | 9.55
24 | TATTTTAATCGTAAGTGTACTCTTTTAAGTATATGT [XGTACX_site8591] | 9.2
25 | CGTTTTCTATATCATTGTACATATTCATGTGTAAAT [XGTACX_site2741] | 9.24
26 | TATCTTATGTCTGAAAGTACAAATTTTTTTCTACTT [XGTACX_site2208] | 9.09
27 | AAATATATTATAAATTGTACGTTTATATATATTATT [XGTACX_site5110] | 9.35
28 | TAAAAGGATACATATACACACATATATATATATATA [CACACA_site2791] | 9.32
29 | GTATAATATGAACACACACACACACCCAAAAAAAAA [CACACA_site5152] | 10.2
